Source: PubChem BioAssay (NCI)
About 79,000 compounds went through this panel and 15% of them were active in at least one assay; those are over-represented in the sample as a whole. The source made the active and inactive calls. Cut-off read from the data, not from the text of the source: active = growth inhibition above about 70%; inactive = the rest.

Tests used:
[1] = NCI Yeast Anticancer Drug Screen. Data for the rad52 strain (AID 147);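 note: 0% = growth of vehicle-treated control cultures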; details: S. cerevisiae rad52 mutant growth inhibition, stronger effect = higher value
Method in brief: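 Yeast strain carrying a DNA damage repair alteration was exposed to test compounds. Growth inhibition was measured relative to vehicle-treated controls.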

[2] = NCI Yeast Anticancer Drug Screen. Data for the wt1 strain (AID 149);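 note: 0% = growth of vehicle-treated wt1 cultures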; details: S. cerevisiae wt1 strain (SPY 50644) growth inhibition, stronger effect = higher value
Method in brief: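 Measured: growth of wt1 yeast under compound versus vehicle treatment, reported as inhibition.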

[3] = NCI Yeast Anticancer Drug Screen. Data for the rad50EPP+ strain (AID 151);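 note: 0% = growth of vehicle-treated control cultures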; details: S. cerevisiae rad50 mutant strain, stronger effect = higher value
Method in brief: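 Yeast strain carrying rad50 alteration (rad50EPP+) exposed to compounds; growth inhibition measured relative to vehicle-treated controls.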

[4] = NCI Yeast Anticancer Drug Screen. Data for the rad50 strain (AID 155);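 note: 0% = growth of vehicle-only cultures of the same strain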; details: S. cerevisiae rad50 strain growth inhibition, stronger effect = higher value
Method in brief: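 Growth of the mutant yeast was measured after compound exposure and referenced to vehicle-treated cultures.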

[5] = NCI Yeast Anticancer Drug Screen. Data for the mec2-1 strain (AID 157); details: S. cerevisiae mec2-1 strain, stronger effect = higher value
Method in brief: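 mec2-1 yeast strain, carrying an alteration in DNA damage repair or cell cycle control, was exposed to compounds; growth inhibition was measured relative to vehicle-treated controls.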

[6] = NCI Yeast Anticancer Drug Screen. Data for the rad14 strain (AID 159);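 note: 0% = growth of vehicle-treated control cultures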; details: S. cerevisiae rad14 strain growth inhibition, stronger effect = higher value
Method in brief: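 Here, inhibition of yeast growth was measured after compound exposure, using a strain with a genetic defect in DNA damage repair and vehicle-treated cultures as the reference.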

[7] = NCI Yeast Anticancer Drug Screen. Data for the sgs1 mgt1 strain (AID 161);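 note: 0% = growth of cultures given vehicle only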; details: S. cerevisiae sgs1 mgt1 strain, stronger effect = higher value
Method in brief: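 Percent growth inhibition was derived by comparing compound-exposed mutant yeast with vehicle-exposed cultures. The strain carries alterations in DNA damage repair.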

[8] = NCI Yeast Anticancer Drug Screen. Data for the CLN2oe strain (AID 163);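 note: 0% = growth of vehicle-only control cultures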; details: S. cerevisiae CLN2oe strain, stronger effect = higher value
Method in brief: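 Yeast cells carrying a defined cell-cycle control alteration were exposed to test compounds. Growth inhibition was scored against vehicle-treated control cultures.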

[9] = NCI Yeast Anticancer Drug Screen. Data for the cln2 rad14 strain (AID 165);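 note: 0% = growth equal to vehicle treated cultures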; details: S. cerevisiae cln2 rad14 strain, stronger effect = higher value
Method in brief: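 Yeast carrying cln2 and rad14 alterations (cell cycle control and DNA damage repair) were exposed to compounds. Growth inhibition was measured against vehicle-treated controls.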

[10] = NCI Yeast Anticancer Drug Screen. Data for the bub3 strain (AID 167); details: S. cerevisiae bub3 mutant strain, stronger effect = higher value
Method in brief: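 Whole-cell yeast assay. The mutant strain was incubated with compounds, and growth inhibition was determined by comparison with vehicle-treated cells.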

[11] = NCI Yeast Anticancer Drug Screen. Data for the wt2 strain (AID 169);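 note: 0% = growth of vehicle-treated yeast cultures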; details: S. cerevisiae wt2 strain growth inhibition, stronger effect = higher value
Method in brief: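 Yeast cells were exposed to test compounds, and growth inhibition was measured relative to vehicle-treated controls.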

[12] = NCI Yeast Anticancer Drug Screen. Data for the mlh1 strain (AID 171);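 note: 0% = growth of vehicle-treated control cultures of the same strain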; details: S. cerevisiae mlh1 strain growth inhibition, stronger effect = higher value
Method in brief: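 Yeast carrying a defined genetic alteration in DNA damage repair or cell cycle control were exposed to test compounds. Growth inhibition was measured relative to vehicle-treated controls.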

[13] = NCI Yeast Anticancer Drug Screen. Data for the sgs1 strain (AID 173);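 note: 0% = growth of vehicle-only control cultures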; details: S. cerevisiae sgs1 mutant, stronger effect = higher value
Method in brief: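 Yeast mutant strains carrying defined defects in DNA damage repair or cell cycle control were exposed to test compounds. Growth inhibition was scored against vehicle-treated controls.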

[14] = NCI Yeast Anticancer Drug Screen. Data for the mlh1 rad18 strain (AID 175); details: S. cerevisiae mlh1 rad18 strain growth inhibition, stronger effect = higher value
Method in brief: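 Growth inhibition of the yeast strain was measured after compound exposure and expressed relative to vehicle-treated controls. The strain carries defined defects in DNA damage repair.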

[15] = NCI Yeast Anticancer Drug Screen. Data for the rad18 strain (AID 177); details: S. cerevisiae rad18 mutant growth inhibition, stronger effect = higher value
Method in brief: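 Yeast carrying a defined DNA damage repair alteration were exposed to compounds. Growth inhibition was expressed relative to vehicle-treated controls.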

[16] = NCI Yeast Anticancer Drug Screen. Data for the mgt1 strain (AID 153); details: S. cerevisiae mgt1 mutant growth inhibition, stronger effect = higher value
Method in brief: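 Yeast mgt1 strain (DNA repair/cell-cycle alteration panel) exposed to compounds; growth inhibition measured relative to vehicle-treated controls.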

[17] = at 5.0 µM (retest, dose inferred, filed as 0.5)
[18] = at 50.0 µM (retest, dose inferred, filed as 5.0)

Measured: growth inhibition

COc1ccc(NC(=S)N/N=C(\c2ccccc2)c2ccccn2)cc1
active: [1]; at 100.0 µM 96% | [2]; at 100.0 µM 95% | [4]; [18] 89% | [4]; at 100.0 µM 95% | [5]; [18] 75% | [5]; at 50.0 µM 74.7% | [5]; at 100.0 µM 95% | [6]; at 100.0 µM 95% | [7]; [18] 91% | [7]; at 50.0 µM 78.3% | [8]; at 100.0 µM 95% | [9]; [18] 88% | [9]; at 50.0 µM 79.2% | [10]; [18] 90% | [10]; at 50.0 µM 83.9% | [11]; at 100.0 µM 96% | [12]; at 100.0 µM 94% | [13]; at 100.0 µM 97% | [14]; [18] 90% | [14]; at 50.0 µM 83.7% | [15]; at 100.0 µM 95%
inactive: [1]; at 1.2 µM -3% | [1]; at 3.7 µM -3% | [1]; at 11.0 µM -3% | [1]; at 33.0 µM 59% | [2]; at 1.2 µM -4% | [2]; at 3.7 µM -3% | [2]; at 11.0 µM -3% | [2]; at 33.0 µM 50% | [3]; at 1.2 µM 0% | [3]; at 3.7 µM 4% | [3]; at 11.0 µM 5% | [3]; at 33.0 µM 3% | [3]; at 100.0 µM 55% | [4]; at 1.2 µM 0% | [4]; at 3.7 µM 1% | [4]; [17] 12% | [4]; at 11.0 µM -34% | [4]; at 33.0 µM 59% | [4]; at 50.0 µM 68.1% | [5]; at 1.2 µM 0% | [5]; at 3.7 µM -7% | [5]; [17] 13% | [5]; at 11.0 µM -5% | [5]; at 33.0 µM 61% | [6]; at 1.2 µM -4% | [6]; at 3.7 µM -4% | [6]; at 11.0 µM -6% | [6]; at 33.0 µM 65% | [7]; [17] -34% | [8]; at 1.2 µM -1% | [8]; at 3.7 µM -4% | [8]; at 11.0 µM -4% | [8]; at 33.0 µM 55% | [9]; [17] 33% | [10]; at 1.2 µM -6% | [10]; at 3.7 µM 4% | [10]; [17] 35% | [10]; at 11.0 µM 4% | [10]; at 33.0 µM -4% | [10]; at 100.0 µM 66% | [11]; at 1.2 µM -4% | [11]; at 3.7 µM -4% | [11]; at 11.0 µM -3% | [11]; at 33.0 µM 53% | [12]; at 1.2 µM -4% | [12]; at 3.7 µM -4% | [12]; at 11.0 µM -2% | [12]; at 33.0 µM 60% | [13]; at 1.2 µM -5% | [13]; at 3.7 µM -4% | [13]; at 11.0 µM 0% | [13]; at 33.0 µM 52% | [14]; [17] 55% | [15]; at 1.2 µM -3% | [15]; at 3.7 µM 0% | [15]; at 11.0 µM -2% | [15]; at 33.0 µM 51%

CC(C)/C(Cl)=N\OC(=O)Nc1ccccc1F
active: [4]; [18] 85% | [7]; [18] 82% | [10]; at 3.7 µM 83% | [10]; at 11.0 µM 92% | [10]; at 33.0 µM 93% | [10]; [18] 98% | [10]; at 50.0 µM 82% | [10]; at 100.0 µM 94%
inactive: [1]; at 1.2 µM 4% | [1]; at 3.7 µM 9% | [1]; at 11.0 µM 19% | [1]; at 33.0 µM 35% | [1]; at 100.0 µM 35% | [2]; at 1.2 µM 1% | [2]; at 3.7 µM 4% | [2]; at 11.0 µM 9% | [2]; at 33.0 µM 17% | [2]; at 100.0 µM 18% | [3]; at 1.2 µM 18% | [3]; at 3.7 µM 28% | [3]; at 11.0 µM 46% | [3]; at 33.0 µM 59% | [3]; at 100.0 µM 46% | [16]; at 1.2 µM 0% | [16]; at 3.7 µM 6% | [16]; at 11.0 µM 21% | [16]; at 33.0 µM 23% | [16]; at 100.0 µM 21% | [4]; at 1.2 µM 9% | [4]; at 3.7 µM 17% | [4]; [17] 2% | [4]; at 11.0 µM 21% | [4]; at 33.0 µM 43% | [4]; at 50.0 µM -7.75% | [4]; at 100.0 µM 40% | [6]; at 1.2 µM 6% | [6]; at 3.7 µM 14% | [6]; at 11.0 µM 9% | [6]; at 33.0 µM 23% | [6]; at 100.0 µM 26% | [7]; [17] -38% | [7]; at 50.0 µM 62.5% | [8]; at 1.2 µM 15% | [8]; at 3.7 µM 14% | [8]; at 11.0 µM 19% | [8]; at 33.0 µM 19% | [8]; at 100.0 µM 23% | [9]; [17] 23% | [9]; [18] 37% | [9]; at 50.0 µM 35.1% | [10]; at 1.2 µM 55% | [10]; [17] 49% | [11]; at 1.2 µM 0% | [11]; at 3.7 µM 5% | [11]; at 11.0 µM 15% | [11]; at 33.0 µM 41% | [11]; at 100.0 µM 29% | [13]; at 1.2 µM 6% | [13]; at 3.7 µM 13% | [13]; at 11.0 µM 34% | [13]; at 33.0 µM 60% | [13]; at 100.0 µM 49% | [14]; [17] -15% | [14]; [18] 66% | [14]; at 50.0 µM 58.9% | [15]; at 1.2 µM -6% | [15]; at 3.7 µM 3% | [15]; at 11.0 µM 17% | [15]; at 33.0 µM 43% | [15]; at 100.0 µM 41%

Nc1ncncc1C(C1=C(O)COC1=O)C1=C(O)COC1=O
inactive: [1]; at 1.2 µM 2% | [1]; at 3.7 µM -1% | [1]; at 11.0 µM -1% | [1]; at 33.0 µM -2% | [1]; at 100.0 µM 0% | [2]; at 1.2 µM 1% | [2]; at 3.7 µM 4% | [2]; at 11.0 µM -3% | [2]; at 33.0 µM 0% | [2]; at 100.0 µM 1% | [3]; at 1.2 µM 6% | [3]; at 3.7 µM 10% | [3]; at 11.0 µM 10% | [3]; at 33.0 µM 6% | [3]; at 100.0 µM 2% | [16]; at 1.2 µM -2% | [16]; at 3.7 µM -4% | [16]; at 11.0 µM -6% | [16]; at 33.0 µM -2% | [16]; at 100.0 µM -2% | [4]; at 1.2 µM 2% | [4]; at 3.7 µM 2% | [4]; [17] -10% | [4]; at 11.0 µM -2% | [4]; at 33.0 µM 0% | [4]; [18] 15% | [4]; at 50.0 µM 8.05% | [4]; at 100.0 µM 1% | [5]; at 1.2 µM 4% | [5]; at 3.7 µM 7%
